Compound activity (PubChem BioAssay)
KCNQ2 pot – potentiators of rat KCNQ2 potassium channel; CHO-K1 KCNQ2, FluxOR thallium flux fluorescence; hits give high values; B-score at 10 µM; 310,000 tested, 0.54% active; AID 2239, 2010;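 active = fluorescence ratio B-score at least 3 SD of library B-scores, with initial fluorescence B-score within 3 of them, cut at about 5.3 in these data; same plate scores as AID 2156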;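 note: B-score of peak minus minimum over baseline fluorescence ratio after K+ and Tl+ stimulus; positive B-score means potentiation of KCNQ2 with more thallium influx and brighter signal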
KCNQ2 inh – rat KCNQ2 potassium channel inhibitors, primary screen, cell-based, CHO-K1, FluxOR thallium flux, B-score. Potassium voltage-gated channel subfamily KQT member 2 (Rattus norvegicus), O88943. 310,000 tested, 1.1% active. AID 2156, 2009. B-score at 10 µM. 20 min; hits give low values;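 active = fluorescence ratio B-score at most minus 3 library SDs, with starting brightness B-score within 2 library SDs, cut at about -5.5 in these data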
Kir21 confirm – mouse Kir2.1 channel blockers, retest, confirmation, cell-based, FluxOR thallium flux, duplicate; Kir2.1-expressing cells, FluxOR thallium flux fluorescence; hits give low values; shares compounds with KCNQ2 pot; Tl flux remaining, % of negative control (hits give low values), % at 10 µM; 2,300 tested, 41% active; AID 2032, 2009;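 active = Primary-screen hit whose thallium flux fell at least 3 control SD below untreated wells in both duplicates, with normal baseline fluorescence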
HEK293 ctr – counter-screen for Kir2.1 inhibitors: effect in parental HEK293 cells | FluxOR thallium flux fluorescence; 0% = unstimulated blank wells | AID 2105 | FluxOR signal as % of negative control (100 = no effect), % at 10 µM | 2,300 tested, 19% active | shares compounds with KCNQ2 pot;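 active = dye signal at least 3 control SD above or below untreated wells in both duplicates, raw fluorescence within 3, either direction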;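 note: percent is based on the flux ratio of peak minus minimum fluorescence over baseline F0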
CHO-K1 Tl ctr – nonspecific thallium flux increase in parental CHO-K1, confirmation, counter-screen for KCNQ2 potentiator project, cell-based, FluxOR thallium flux, duplicate; shares compounds with KCNQ2 pot; AID 2282, 2010; activity increase over 3SD of controls, % at 10 µM; parental CHO-K1 cells, FluxOR thallium flux fluorescence; zero = vehicle mean+3SD, 100% = vehicle-minus-blank window; 1,200 tested, 43% active;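 active = signal rise of at least 3 SD above the untreated control mean, in both duplicate wells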;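 note: counter screen of KCNQ2 potentiator hits so any rise reflects channel-independent effects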
KCNQ1 pot spec – human KCNQ1 channel potentiation off-target, confirmation, selectivity assay for KCNQ2 potentiator project, cell-based, CHO, FluxOR thallium flux | shares compounds with KCNQ2 pot | 1,200 tested, 28% active | CHO KCNQ1 stable, FluxOR thallium flux fluorescence; beyond 3SD, as % of vehicle-control signal | activation over 3SD threshold, % at 10 µM;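 active = fluorescence ratio rise of at least 3 SD of vehicle wells above their mean, in both replicate wells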
KCNQ2 pot conf – rat KCNQ2 channel potentiators, confirmation, cell-based, CHO, FluxOR thallium flux, duplicate; shares compounds with KCNQ2 pot; CHO-KCNQ2 cells, FluxOR thallium flux fluorescence; potentiation, less the hit threshold, % at 10 µM; 1,200 tested, 68% active;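 active = fluorescence ratio rising 3 SD or more over the vehicle control mean in both replicates, plus primary screen hit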;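 note: peak minus minimum thallium fluorescence divided by baseline after K/Tl stimulus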
Kir21 spec – mouse Kir2.1 channel activation off-target, confirmation, selectivity assay for KCNQ2 potentiator project, cell-based, HEK293, FluxOR thallium flux | shares compounds with KCNQ2 pot | HEK293 Kir2.1, FluxOR thallium flux fluorescence | activity over 3SD threshold, % at 10 µM | 1,200 tested, 2% active;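 active = fluorescence ratio rise of at least 3 SD above the vehicle-control mean, seen in both replicates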
KCNQ2 W236L MoA – potentiators of retigabine-insensitive KCNQ2 W236L, mechanism study for KCNQ2 potentiator project, cell-based, rat KCNQ2 W236L, CHO, automated patch clamp; shares compounds with KCNQ2 pot; automated patch clamp current; current increase over 3SD of negative controls (%), hits give high values, % at 25 µM; 940 tested, 10% active; AID 2558, 2010;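 active = current increase at least 3 SD of the untreated controls above them in both duplicate recordings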
Target sequence (O88943 whole entry W236L, looked up): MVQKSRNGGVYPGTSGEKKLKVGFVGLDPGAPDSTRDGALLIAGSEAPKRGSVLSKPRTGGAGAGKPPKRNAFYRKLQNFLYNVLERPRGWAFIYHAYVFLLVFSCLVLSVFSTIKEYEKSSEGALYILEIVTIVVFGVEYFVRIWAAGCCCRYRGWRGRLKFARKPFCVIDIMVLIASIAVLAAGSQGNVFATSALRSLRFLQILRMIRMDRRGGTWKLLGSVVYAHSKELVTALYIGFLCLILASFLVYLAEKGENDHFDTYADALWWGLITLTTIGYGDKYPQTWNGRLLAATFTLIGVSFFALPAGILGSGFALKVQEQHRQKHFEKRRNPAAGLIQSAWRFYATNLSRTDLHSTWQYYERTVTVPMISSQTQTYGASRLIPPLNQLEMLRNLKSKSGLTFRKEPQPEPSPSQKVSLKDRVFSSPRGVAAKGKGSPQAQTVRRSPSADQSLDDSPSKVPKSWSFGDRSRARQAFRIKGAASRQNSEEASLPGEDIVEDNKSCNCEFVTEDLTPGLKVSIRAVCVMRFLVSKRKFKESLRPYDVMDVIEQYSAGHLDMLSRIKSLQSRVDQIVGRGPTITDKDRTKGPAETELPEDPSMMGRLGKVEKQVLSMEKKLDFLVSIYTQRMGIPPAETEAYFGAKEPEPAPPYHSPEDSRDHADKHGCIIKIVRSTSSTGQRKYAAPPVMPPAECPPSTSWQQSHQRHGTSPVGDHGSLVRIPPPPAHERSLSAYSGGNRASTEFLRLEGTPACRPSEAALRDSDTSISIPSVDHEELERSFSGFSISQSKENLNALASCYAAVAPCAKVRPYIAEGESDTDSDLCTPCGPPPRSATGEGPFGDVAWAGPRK
Hits are given with their value; . = inactive; / = not tested or not shown. This is a sample that favours compounds with a hit; in the whole collection about 1.6% have one here.

SMILES | KCNQ2 pot | KCNQ2 inh | Kir21 confirm | HEK293 ctr | others
O=C(O)c1ccccc1NC(=O)C(c1ccccc1)c1ccccc1 | . | . | / | /
CN(C)CCOCCOc1ccc(Cl)cc1C(C)(C)C | / | . | 34.0% | .
CN(C)/C=N/c1sc2c(c1C#N)CCCCC2 | . | . | / | /
CCc1ccc(S(=O)(=O)NC(=S)NC2CCCCC2)cc1 | 8.9 | . | . | 302% | CHO-K1 Tl ctr=.;KCNQ1 pot spec=.;KCNQ2 pot conf=52;Kir21 spec=.;KCNQ2 W236L MoA=.
CN(C)CC1CCCCC1OC(=O)c1ccc(Cl)cc1 (centres undefined) | . | . | / | /
Cc1ccc2cc(/C=C(\C#N)C(N)=O)c(N3CCCCC3)nc2c1 | / | . | / | /
C=CCN1C(=O)C2(OCCCO2)c2cc(C)ccc21 | . | . | / | /
COC(=O)c1cc(-c2cccs2)nn1-c1ccccc1 | . | . | / | /
Cc1ccccc1NC(=O)CSc1nnc(C2CC2)n1CC1CCCO1 (centres undefined) | . | . | / | /
CCc1ccc(NC(=O)CN(C(=O)N2CCN(CC)CC2)S(=O)(=O)c2ccc(C)cc2)cc1 | . | . | / | /
Cc1cccc(OCC(O)CN2CCc3ccccc3C2)c1 (centres undefined) | . | . | 42% | .
C=CCN(CC=C)C(=S)NC(=O)c1ccc(OC)c(Br)c1 | 7.2 | . | . | 336% | CHO-K1 Tl ctr=1.9;KCNQ1 pot spec=20;KCNQ2 pot conf=20;Kir21 spec=.;KCNQ2 W236L MoA=.
S=c1nc(-c2ccc(Br)cc2)[nH]c2ccccc12 | 26 | . | . | 452% | CHO-K1 Tl ctr=.;KCNQ1 pot spec=.;KCNQ2 pot conf=40;Kir21 spec=.;KCNQ2 W236L MoA=.
CCOC(=O)c1c(C=O)c(C)n(Cc2ccc(C)cc2)c1C | / | . | / | /
CC(C)(C)C(=O)Nc1ccc(S(=O)(=O)N2CCC(c3nc4ccccc4[nH]3)CC2)cc1 | . | . | / | /
COc1ccc(-c2cc(C(=O)N3CCN(C(c4ccccc4)c4ccccc4)CC3)no2)cc1 | / | . | / | /
O=C(CNC(=O)C1CCCCC1)NNC(=O)c1ccccc1Br | / | . | / | /
Cc1cccc(NC(=O)NCc2ccc3c(c2)OCO3)c1 | 11 | . | . | . | CHO-K1 Tl ctr=4.1;KCNQ1 pot spec=.;KCNQ2 pot conf=20;Kir21 spec=.;KCNQ2 W236L MoA=.
CC1CN(S(=O)(=O)c2cccc(C(=O)Nc3ccc(S(=O)(=O)NC4=NCCCCC4)cc3)c2)CC(C)O1 (centres undefined) | / | . | / | /
COc1ccc(OC)c(NC(=O)C2CCN(C(=O)C3CC(=O)N(c4ccc(C)cc4)C3)CC2)c1 (centres undefined) | / | . | / | /
Cc1ccc(C(=O)NNC(=S)NC(=O)c2ccccc2)cc1 | . | . | . | .
CCc1nc(SCC(=O)N2CCCCCC2)c2c(=O)n(C)c(=O)n(C)c2n1 | 5.51 | . | . | . | CHO-K1 Tl ctr=.;KCNQ1 pot spec=5.9;KCNQ2 pot conf=34.7;Kir21 spec=.;KCNQ2 W236L MoA=.
Cc1ccc(C(=O)NNC(=O)CSc2n[nH]c(-c3cccnc3)n2)cc1 | / | . | / | /
O=C(NCCS(=O)(=O)c1ccc(Br)cc1)c1c(F)cccc1F | . | . | / | /
O=C(N/N=C(\CC(=O)c1cccs1)C(F)(F)F)c1ccncc1 | . | . | / | /
SMILES | KCNQ2 pot | KCNQ2 inh | Kir21 confirm | HEK293 ctr | others
OC1(c2nc3ccccc3[nH]2)CCCCC1 | . | . | / | /
CC1CC(C)C[N+](=C2C=C(N3CCCC3)CC(C)(C)C2)C1 (centres undefined) | / | . | . | .
Clc1cccc(NCc2nnc(SCc3ccccc3Cl)o2)c1 | / | . | / | /
CCOc1ccc(Cl)cc1CNCCCSc1nc(C)cc(C)n1 | . | . | 52% | .
CC(C)c1nc2n[nH]c(N)c2c2c1CCCC2 | . | . | 40% | .
Clc1cccc(NCc2nnc(SCc3ccccc3)o2)c1 | 22.3 | . | . | . | CHO-K1 Tl ctr=46.0;KCNQ1 pot spec=.;KCNQ2 pot conf=.;Kir21 spec=.
Cn1c(=O)c2c(SCC(=O)N3CCOCC3)nc(-c3ccccc3Cl)nc2n(C)c1=O | . | . | / | /
O=C(Nc1ccccc1)C1=C(c2ccccc2)S(=O)(=O)CCS1(=O)=O | 8.09 | . | . | . | CHO-K1 Tl ctr=.;KCNQ1 pot spec=.;KCNQ2 pot conf=3.7;Kir21 spec=.;KCNQ2 W236L MoA=3.5%
Cn1c(SCC(=O)OCc2ccccc2)nnc1-c1ccco1 | / | . | / | /
CN(C)CCCN(C(=O)c1ccc([N+](=O)[O-])o1)c1nc2cc3c(cc2s1)OCO3 | . | . | / | /
CC1=NN(C(=O)Cn2nc([N+](=O)[O-])c(Br)c2C)C(O)(C(F)(F)F)C1 (centres undefined) | . | . | / | /
COc1cccc(C(=O)N/N=c2\sc3ccccc3n2C)c1 | . | . | / | /
C=CCNC(=S)NNC(=O)c1ccc([N+](=O)[O-])cc1 | / | . | / | /
Cc1sc2nc[nH]c(=S)c2c1-c1ccccc1 | 11.7 | . | . | . | CHO-K1 Tl ctr=.;KCNQ1 pot spec=13.3;KCNQ2 pot conf=39.7;Kir21 spec=.;KCNQ2 W236L MoA=.
O=C(COC(=O)C1(c2ccc(F)cc2)CCCC1)NCc1ccc2c(c1)OCO2 | / | . | / | /
O[C@@H](CNC[C@H](O)c1ccccc1)c1ccccc1 | / | . | / | /
Cc1ccc(-c2nc(CSCC(=O)N3CCN(c4ccccn4)CC3)c(C)o2)cc1 | / | . | / | /
O=C(O)CN1C(=O)/C(=C2\C(=O)N(Cc3ccccc3Cl)c3ccccc32)SC1=S | 6.2 | . | . | . | CHO-K1 Tl ctr=.;KCNQ1 pot spec=.;KCNQ2 pot conf=.;Kir21 spec=.
O=S(=O)(c1ccc(Cl)c(NC(=S)Nc2ccccc2N2CCOCC2)c1)N1CCOCC1 | . | . | / | /
